Data on 71 compounds can be found in PubChem BioAssay AID623868 (Vanderbilt High Throughput Screening Facility, 2012).

Structures are written as SMILES. The whole screen tested about 2,100 compounds, of which about 760 (36%) were called active. These entries were drawn from the full list. Values without a mark were called inactive.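 Rule for the calls: active = thallium-flux fluorescence traces judged by eye to show enhanced or reduced glutamate response, manual score 1 or -1, so both directions (some results past the limit were not filed as active); inactive = the rest, including fluorescent or raised-baseline compounds.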

The nature of the test: non-GIRK thallium flux modulation in mGlu8 cells, confirmation, counter-screen for GIRK activator project, cell-based, HEK-293 rmGlu8, no GIRK (AID 623868).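 Note: extra codes mark interference with 3 for fluorescent and 4 for baseline rise.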 The following applies: thallium flux fluorescence, at 10 µM, actives lie on both sides, codes: 1 enhancer, -1 blocker, 0 none, thallium stimulus containing EC20 glutamate.
`Cc1onc(-c2c(F)cccc2Cl)c1C(=O)OCn1nnc2ccccc2c1=O`: the manual score is 0. The result for `CCn1c(N)c(C(=O)NCc2ccco2)sc1=S` reads 0; that for `COc1ccc(Cn2nnnc2C(c2ccccc2Cl)N2CCN(C3CCCC3)CC2)cc1` (stereo unspecified), 0. Turning to `Cc1ccc(/C=N/n2c(-c3cccs3)n[nH]c2=S)cc1`, the manual score is 1 (active). As for `COc1cc(NC(=O)Cc2cccs2)cc(OC)c1`, the manual score was 0. In the case of `COC(=O)c1ccc2c(=O)n(C3CCCCC3)c(SCC#N)nc2c1` it was 0; in that of `CC(=C/c1ccccc1)/C=N/n1c(-c2ccco2)n[nH]c1=S`, 1 (active). Turning to `CCc1sc(NC(=O)CN2CCOCC2)nc1-c1ccccc1`, the manual score is -1 (active). Take `CC(=O)c1c(C)[nH]c(C(=O)COc2cc(C)cc(C)c2)c1C`: the manual score is 0. With `COc1ccc2c(c1)C(C)=CC(C)(C)N2C(=O)CNCc1ccc2c(c1)OCO2`, the manual score was 0. The result for `COc1ccc(CNC(=O)CSCc2ccccc2Cl)cc1` reads -0.5; that for `O=c1c2cccnc2[nH]c(=S)n1Cc1ccccc1`, 1 (active); that for `Cc1csc(NC(=O)C(Cc2ccccc2)n2cccc2)n1` (stereo unspecified), 0. `C=CCn1c(-c2cccs2)nc2ccccc21`: the manual score is 0. Regarding `O=c1sc(N2CCN(c3ccccc3F)CC2)nc2ccsc12`, the manual score was 0. `O=C(COc1ccc(Br)cc1Br)NC(=S)N1CCCc2ccccc21`: the manual score was 0.5.

As to `Cc1ccc(N2C(=S)N=C(Nc3ccccc3C)C23CCOC(C)(C)C3)cc1` (stereo unspecified), the manual score is 1 (active). Take `CC(C)NC(=S)NC(=O)c1ccc(Cl)cc1Cl`: the manual score was 1 (active).

`Cc1cc(NC(=O)CSc2nc(C3CC3)nc3sc(C)c(C)c23)no1`: the manual score was 1 (active).

As for `Cc1ccccc1OCC(=O)NNC(=S)NC(=O)c1ccco1`, the manual score is 1 (active). On to `COC(=O)CSc1nnc(SCc2ccc(OC)cc2)s1`, for which the manual score was -0.5. Regarding `COC(=O)c1c(NC(=S)Nc2ccc(F)cc2[N+](=O)[O-])sc2c1CCCCC2`, the manual score is 1 (active). Consider `CSc1nc2ccccc2cc1/C=C(\C#N)c1cccc(C)c1`, for which the manual score is 0.

Take `Cc1cc(NC(=O)c2c(F)cccc2Cl)n(-c2nc3ccccc3[nH]2)n1`: the manual score was 0. Regarding `Cc1ccc(Nc2cc(C)nn2-c2nc(C)cc(=O)[nH]2)cc1`, the manual score was 1 (active). In the case of `CCCSc1nc2sc3c(c2c(=O)[nH]1)CCN(Cc1ccccc1)C3`, the manual score was 3. For `Cc1cccc(C(=O)NNC(=O)C(=O)NC(C)(C)C)c1`, the manual score is 1 (active). In the case of `O=C1CCC(/C=C/c2ccccc2)=NN1Cc1ccc(Cl)c(Cl)c1` it was 0. As to `Cc1c(C(=O)N2CCc3ccccc32)oc2c1C(=O)CC(C)(C)C2`, the manual score is 0. On to `O=C(CN1CCOCC1)Nc1ccc(C2CCCCC2)cc1`, for which the manual score is 0. For `Cc1ccc(C(=O)N/N=C(/CC(=O)c2cccs2)C(F)(F)F)cc1`, the manual score is 1 (active). Consider `N#CC(c1cccc(Cl)c1)c1ccc2c(C(F)(F)F)cc(C(F)(F)F)nc2n1` (stereo unspecified), for which the manual score is 0. For `COc1cccc(-c2nnc(Nc3nc4c(F)cccc4s3)o2)c1`, the manual score is 1 (active). In the case of `CCSc1nnc(NC(=O)NC(CC)(C(F)(F)F)C(F)(F)F)s1`, the manual score was 0.

In the case of `O=C1CS/C(=N\C(=O)N2c3ccccc3Sc3ccccc32)N1`, the manual score was 0. On to `CCOc1ccc(NC(=O)CCC(=O)c2ccc(-c3ccccc3)cc2)cc1`, for which the manual score is 0. Regarding `CCn1c(NC(=S)Nc2ccccc2)nc2ccccc21`, the manual score was 1 (active). Regarding `CC1CCC(n2c(=S)[nH]c3ccccc3c2=O)CC1` (stereo unspecified), the manual score was 1 (active). The result for `CCC(=O)N1CCN(c2ccccc2NC(=O)COc2cccc(C)c2)CC1` reads -1 (active); that for `C=CCn1c(=S)[nH]c2ccc(Br)cc2c1=O`, 1 (active); that for `COc1ccc(-c2onc(C)c2-c2ccc(C(=O)OC(C)C)o2)c(O)c1`, 0. Turning to `O=C(CSc1nnc2ccccn12)Nc1nsc(-c2ccccc2)n1`, the manual score is 0. For `FC(F)Oc1ccccc1NC(=S)Nc1cccc(Cl)c1Cl`, the manual score was 0.5.

For `CCOC(=O)c1c(NS(=O)(=O)Cc2ccccc2)sc2c1CCCC2`, the manual score is 1 (active). On to `O=S(=O)(Nc1cc(Sc2cccc3cccnc23)c(O)c2ccccc12)c1ccc(F)cc1`, for which the manual score is 0. `CCC(=O)Nc1nc2ccc3nc(C)sc3c2s1`: the manual score was 0. Consider `COC(=O)c1c(NS(=O)(=O)c2ccc(C)cc2)sc2c1CCC(C)C2` (stereo unspecified), for which the manual score was 1 (active). For `CCOC(=O)c1cc2n(c1N)-c1ccccc1C2=O`, the manual score is 3. In the case of `Cc1ccc(S(=O)(=O)n2cnc3cc([N+](=O)[O-])ccc32)cc1C`, the manual score is 0. As for `CCOC(=O)CSc1nnc(-c2ccccc2OC)o1`, the manual score is -1 (active).

For `COc1ccc2nc3oc(C(=O)Nc4ccc(OC)c(OC)c4)cc3cc2c1`, the manual score was 0. In the case of `Cc1nccn1CCc1nc(N)nc(N)n1`, the manual score was 0.

Regarding `O=C1CN(C(=O)CSc2nc3cc(Cl)ccc3c(=O)n2Cc2ccccc2)c2ccccc2N1`, the manual score is 1 (active). With `COC(=O)C1=NN(c2ccccc2)C2C(=O)N(c3ccccc3OC)C(=O)C12` (stereo unspecified), the manual score is 0.

Regarding `O=C(NC(=S)Nc1ccc(N2CCOCC2)cc1)c1ccco1`, the manual score was 1 (active). In the case of `CCCn1nnnc1NC(=O)c1ccc2ccccc2c1`, the manual score is 1 (active). `Cc1ccc(N(C(=O)CCC(=O)Nc2cc(C)on2)C(C(=O)NC2CCCC2)c2cccs2)cc1` (stereo unspecified): the manual score is 0. As to `Cc1ccc(-c2cn(-c3ccccc3)c(SCC(=O)NC3CCS(=O)(=O)C3)n2)cc1C` (stereo unspecified), the manual score is 1 (active). Turning to `COC(=O)c1ccc(C(=O)OC)c(NC(=O)CSc2nc(-c3ccco3)cc(C(F)(F)F)n2)c1`, the manual score was 0. Turning to `CCOC(=O)Cc1csc(NC(=S)NC(=O)c2ccccc2C)n1`, the manual score is 1 (active).

As to `O=C(NC(=S)Nc1ccc(N2CCOCC2)c(Cl)c1)c1cncc(Br)c1`, the manual score was 1 (active).

For `CCc1ccc(/C=C/C(=O)C2C(=O)c3ccccc3C2=O)cc1`, the manual score is 1 (active). In the case of `Fc1cccc2sc(Nc3nc4cc5c(cc4s3)OCO5)nc12`, the manual score is 0. Turning to `CCN(CC)c1nc(C)nc2c1cnn2CCc1ccccc1`, the manual score is 0. Take `CCOC(=O)N1CCN(C(=O)CSc2ncnc3ccccc23)CC1`: the manual score is 0. In the case of `COC(=O)c1nc(NC(C)=O)n[nH]1`, the manual score is 0. On to `O=C(N/C(=N\O)c1ccccc1)Nc1ccc(Cl)cc1`, for which the manual score was 0.

Regarding `CC1Cc2nc(SCC(=O)Nc3nc4ccccc4s3)n(C)c(=O)c2S1` (stereo unspecified), the manual score was -1 (active). Turning to `Cc1ccc(C2CC2C(=O)NNC(=S)Nc2cccc(C)c2)cc1` (stereo unspecified), the manual score was 1 (active).

For the compound `O=c1c(-c2ccccc2)nc(-c2ccccc2)cn1O`, the manual score is 1 (active). As to `Nc1nnc(C(=O)c2ccccc2N)s1`, the manual score is 0.
